This passage reports growth inhibition results from PubChem BioAssay (NCI).

The panel holds about 79,000 compounds, 15% with a hit somewhere; the sample as a whole holds those more often. Unmarked numbers belong to inactive results. Activity calls are given as the source filed them. No stated cut-off is given here; in the data, active means growth inhibition above about 70%; inactive means the rest.

A short description of the assay: NCI Yeast Anticancer Drug Screen. Data for the cln2 rad14 strain (AID 165).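 Further: 0% = growth equal to vehicle treated cultures.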 The conditions noted are these: S. cerevisiae cln2 rad14 strain, at 50.0 µM, stronger effect = higher value. The procedure:
Growth inhibition of yeast strains with defined genetic alterations is measured as a screen for potential anti-cancer activity. Selected strains with alterations in DNA damage repair or cell cycle control were exposed to compounds and growth inhibition was measured relative to vehicle treated controls. The strain used in this assay is cln2 rad14
As to `CCCC(=O)Nc1cn(COC)c(C(=O)N2C[C@@H]3C[C@]34C2=CC(=O)c2[nH]cc(C)c24)n1`, the growth inhibition is 14.2%.
Regarding `CC1(C)CC(O)(Cc2ccccc2)C(O)c2ccccc21` (stereo not given), the growth inhibition is 54.5%.
For `CC1(C)CC(O)CC(O)C1` (stereo not given), the growth inhibition is 14.1%.
Turning to `CCOC(=O)Nc1cc2c(c(N)n1)N=C(c1ccc(Cl)cc1Cl)CN2`, the growth inhibition is -5.1%.
As for `CCOC1(COP(=O)(OCc2ccccc2)OCc2ccccc2)COC(COP(=O)(OCc2ccccc2)OCc2ccccc2)(OCC)CO1` (stereo not given), the growth inhibition is 2.2%.
Take `O=C(c1ccc(O)cc1)C1N=NCC1c1ccccc1` (stereo not given): the growth inhibition is -17.8%.
As for `CCN1C(=NCCO)NS(=O)(=O)c2ccccc21`, the growth inhibition is -1.95%.
The same measure for `COC(=O)/C(C)=C/C=C/C(OC)C(OC(N)=O)/C(C)=C/C(C)C(O)C(CC(C)CC1=C(OC)C(=O)C=C(N)C1=O)OC` (stereo not given): 9.3%.
With `C[C@H]1C(=O)CCC2[C@]3(C)CC4OC(=O)C5(CC[C@@]6(C)CCC(C)(C)CC6C45C)C3CC[C@@]21C` (stereo not given in full), the growth inhibition was -3.65%.
The same measure for `CCN1OCC(C)(C(=O)OC)C1C` (stereo not given): -31%; for `C/C(CC(=O)Nc1ccc(C)c(C)c1)=N\NC(N)=S`: 18.2%; for `O=C(COCC(=O)N/N=C/c1c(O)ccc2ccccc12)N/N=C/c1c(O)ccc2ccccc12`: -8.25%.
The same measure for `O=C(O)C1C2C=CC(O2)C1C(=O)Nn1cccc1` (stereo not given): -12.8%; for `COc1ccc(/C=C2\Cc3ccccc3C2=O)cc1OC`: 8.25%.
With `CCOC(=O)Nc1nc2cc(C(=O)OC)n(C)c2s1`, the growth inhibition was 11.1%.
The same measure for `N#CNc1nc(N)cc(N)n1`: -5.85%; for `C/C(CC(=O)N(C(C)C)C(C)C)=N\NC(=O)c1ccncc1`: 18.7%.
As to `BrC1Cc2ccccc2C(Br)Cc2ccccc21` (stereo not given), the growth inhibition was -47.5%.
Regarding `Cc1cc(C)cc(C(=O)OC2CCCC2)c1`, the growth inhibition was 4.5%.
The same measure for `COC(=O)c1nc(NN)[nH]c(=O)c1C`: 3.35%; for `COc1ccc(C(=O)C(C(=O)C(=O)Nc2ccc(Cl)c(Cl)c2)c2ccc(OC)cc2)cc1` (stereo not given): 38.1%; for `CCCCCCCCCCCCCCCCCCCCCCOC(=O)CCC(=O)OCCCCCCCCCCCCCCCCCCCCCC`: -0.95%.
In the case of `COC(=O)c1ccc(CSc2ccc(N)cc2)cc1`, the growth inhibition is 40.1%.
The same measure for `CCCCCCCCCCCCCCC(=O)Cl`: 8.2%; for `COC(=O)c1ccc(CSc2ccccc2NC(=S)Nc2cccc(SC)c2)o1`: 5.9%; for `Cc1cc2c3c(nc2c2cc[nH]c(C)c12)CCCC3`: 91.7% (active).
Take `CSc1nc2nc[nH]c(=O)c2[nH]1`: the growth inhibition is -14.1%.
With `COc1ccc2c3c([nH]c2c1)CCN(Cc1ccccc1)C3`, the growth inhibition was 19.6%.
With `Nc1ccc2ncc(NCc3ccc(F)cc3)nc2c1`, the growth inhibition is 18.1%.
In the case of `CCOC(=O)Oc1cc2c(ccn2C)c2c1c1ccccc1n2C(=O)OCC`, the growth inhibition was 8.9%.
Turning to `Cc1cc2c(-c3ccc(Cl)cc3)oc(-c3ccc(Cl)cc3)c2cc1C`, the growth inhibition is 2.85%.
Consider `O=C(/C=C/c1ccsc1)c1ccsc1`, for which the growth inhibition was 3.6%.
Take `COc1ccc([C@H]2CC3C(=O)N(c4ccc(OC)cc4)C(=O)C3c3[nH]c4ccccc4c32)cc1` (stereo not given in full): the growth inhibition was -64.2%.
Consider `C1=Nc2ccccc2/C1=C/c1cccs1`, for which the growth inhibition is -47.4%.
As for `c1ccc([P+](c2ccccc2)(c2ccccc2)C2c3ccccc3CCc3ccccc32)cc1`, the growth inhibition is 99.5% (active).
As for `C/C(=N\N(C)C)c1sc(-n2nc(-c3ccccc3)cc2-c2ccccc2)nc1C`, the growth inhibition is -8%.
The same measure for `COc1ccc2cc(C(=O)Nc3ccc(O)c(C(=O)O)c3)ccc2c1OC`: -10.6%; for `S=c1cc(-c2ccccc2)oc2ccccc12`: 6.85%; for `CC(=O)/C(=C/n1c(=S)sc2ccccc21)C(=O)Nc1ccccc1C`: 15.9%.
As to `O=C(O)c1ccccc1C(=O)c1ccc(Br)cc1`, the growth inhibition was 14.6%.
